Out of some 1,900 compounds screened, about 250 (13%) were called active. Not shown: some 4% with an inconclusive outcome. A selection follows. Entries with a potency or affinity are not part of this list. Unmarked numbers belong to inactive results.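 Rule for the calls: active = fitted curve reaches 40% rescue activity at or below the top valid dose, in every test run; inconclusive = test runs disagree, some active and some inactive; inactive = every run misses the threshold or moves the wrong way.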
Experiment: suppressors of statin myotoxicity in myotubes, dose response, cell-based, C2C12 myotubes, ATP luminescence, cherry pick (AID 624405);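 note: myotubes are challenged with simvastatin at 10 µM to lower ATP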
Conditions: C2C12 myotubes + simvastatin, 48 h, scaled: DMSO wells 0, geranylgeraniol wells 100; series mostly up to 19.5 µM; rescue activity (ATP increase): at the top concentration

Row | SMILES | rescue activity (ATP increase)
1 | O=C(Nc1ccccc1)Oc1cccc2cccnc12 | -6.01%
2 | COc1ccc(S(=O)(=O)Nc2ccccc2C(=O)NC(C)(C)C)cc1OC | 33.8%
3 | COc1ccccc1NS(=O)(=O)c1cccc(NC(=O)c2ccc3ccccc3n2)c1 | 4.04%
4 | C#CCOC(=O)c1ccccc1C(=O)N(CC)CC | -18.7%
5 | O=C(CCN1CCc2ccccc21)c1ccc2c(c1)OCCO2 | -0.935% [at 10 µM]
6 | COc1ccc(C2CC(=O)Oc3c(C(CCN4CCCCC4)c4ccc(N(C)C)cc4)c(OC)cc(OC)c32)cc1 (configuration not stated) | -41.5%
7 | O=C(Nc1cnn(Cc2ccccc2)c1)c1cc2nc(-c3ccco3)cc(C(F)(F)F)n2n1 | -13.4%
8 | COc1ccc(S(=O)(=O)Nc2cccc3c2O[C@H](CN(C)CC2CCCCC2)[C@H](C)CN([C@H](C)CO)C3=O)cc1 | -8.94%
9 | Cc1cc(NC(=O)COC(=O)C2CCN(S(=O)(=O)c3c(Cl)cccc3Cl)CC2)no1 | 26.2%
10 | N#Cc1ccc(-c2nnnn2-c2ccc3c(c2)OCO3)cc1 | 6.82%
11 | COc1ccccc1N(CC(=O)Nc1ccc2c(c1)OCCO2)S(C)(=O)=O | 5.49%
12 | COC(=O)c1ccccc1NC(=O)c1ccccc1OC | -9.52%
13 | Cc1noc(C)c1S(=O)(=O)N1CCC(C(=O)N2CCN(c3ccccc3Cl)CC2)CC1 | 7.83%
14 | C[C@@H]1CCCCO[C@H](CN(C)CC2CCCCC2)[C@@H](C)CN([C@H](C)CO)C(=O)c2cc(NC(=O)CCCN(C)C)ccc2O1 | 2.27%
15 | C[C@@H]1CN([C@@H](C)CO)C(=O)c2cc(C3=CCCCC3)cnc2O[C@@H]1CN(C)C(=O)C1CCOCC1 | 16.4%
16 | O=C(COC(=O)CNC(=O)c1ccc(Br)o1)Nc1ccc2c(c1)OCCO2 | 20.8%
17 | COc1ccc(C(=O)N2CCN(C(=O)c3cc(OC)c(OC)c(OC)c3)CC2)cc1 | -13.4%
18 | COc1ccc(C(=O)N2CCc3cc(OC)c(OC)cc3C2)cc1OC | 14.1%
19 | N#Cc1cc2c(nc1SCC(=O)N1CCCCC1)CCCCC2 | 7.11%
20 | CC(C)(C)C(=O)Nc1ccccc1N1CCN(C(=O)c2ccc(Cl)cc2)CC1 | 47.4%
21 | C[C@@H]1CN([C@H](C)CO)C(=O)Cc2cc(NC(=O)Nc3ccc(F)cc3)ccc2O[C@H]1CN(C)Cc1ccc(Cl)c(Cl)c1 | 21.5% [at 21 µM]

Row | SMILES | rescue activity (ATP increase)
22 | C[C@@H]1CN([C@@H](C)CO)C(=O)c2cc(NC(=O)C3CCCCC3)ccc2O[C@@H]1CN(C)Cc1ccc(Cl)c(Cl)c1 | -5.83% [at 21 µM]
23 | C[C@H](CO)N1C[C@H](C)[C@@H](CN(C)Cc2ccc(Cl)c(Cl)c2)Oc2ccc(NC(=O)NC3CCCCC3)cc2CC1=O | 17.5%
24 | C[C@@H]1CN([C@@H](C)CO)C(=O)Cc2cc(NC(=O)C3CCCCC3)ccc2O[C@H]1CN(C)Cc1ccc(-c2ccccc2)cc1 | 38.7%
25 | C[C@H](CO)N1C[C@H](C)[C@@H](CN(C)Cc2ccc(Cl)c(Cl)c2)Oc2ccc(NC(=O)c3ccncc3)cc2CC1=O | 24.4%
26 | C[C@H]1CN([C@@H](C)CO)C(=O)Cc2cc(NC(=O)Cc3cn(C)c4ccccc34)ccc2O[C@@H]1CN(C)Cc1ccc(Cl)c(Cl)c1 | 28.9%
27 | C[C@@H]1CN([C@H](C)CO)C(=O)Cc2cc(NC(=O)Cc3cn(C)c4ccccc34)ccc2O[C@@H]1CN(C)Cc1ccc(Cl)c(Cl)c1 | 28.1%
28 | C[C@@H]1CN([C@H](C)CO)C(=O)c2cc(NC(=O)C3CCCCC3)ccc2O[C@H]1CN(C)Cc1ccc(Cl)c(Cl)c1 | -1.86% [at 21 µM]
29 | COc1ccc(S(=O)(=O)Nc2ccc3c(c2)C(=O)N([C@@H](C)CO)C[C@H](C)[C@@H](CN(C)S(=O)(=O)c2ccc(F)cc2)OCCCC[C@@H](C)O3)cc1 | 17.1%
30 | C[C@@H]1CCCCO[C@H](CN(C)C(=O)Nc2cccc3ccccc23)[C@H](C)CN([C@@H](C)CO)C(=O)c2cc(NC(=O)Nc3ccc4c(c3)OCO4)ccc2O1 | 16.8%
31 | COc1cccc(S(=O)(=O)N(C)C[C@@H]2Oc3ncc(C#CCC(C)C)cc3C(=O)N([C@@H](C)CO)C[C@H]2C)c1 | 4.75%
32 | CC(=O)Nc1cc(-c2nn(C)c(=O)c3ccccc23)ccc1N1CCOCC1 | 33.7%
33 | C[C@@H]1CCCCO[C@H](CN(C)C(=O)C2CCCCC2)[C@H](C)CN([C@H](C)CO)C(=O)c2cc(NS(=O)(=O)c3ccccc3)ccc2O1 | 26.7%
34 | COc1ccc(CC(=O)Nc2ccc(-c3cn4ccccc4n3)cc2)cc1 | -1.98%
35 | C[C@@H]1CN([C@@H](C)CO)C(=O)Cc2cc(NC(=O)C3CCCCC3)ccc2O[C@H]1CN(C)Cc1ccc(Oc2ccccc2)cc1 | 17.8%
36 | C[C@@H]1CN([C@@H](C)CO)C(=O)Cc2cc(NC(=O)C3CC3)ccc2O[C@H]1CN(C)Cc1ccc(Oc2ccccc2)cc1 | 26.8%
37 | CCCCNc1ncnc2c1cnn2Cc1ccc(Cl)cc1 | -49%
38 | COCCCn1c(SCC(=O)NCc2ccco2)nc2sc3c(c2c1=O)CCC3 | 29.6%
39 | O=C(CCn1c(SCC(=O)NCc2ccco2)nc2ccccc2c1=O)NCCc1ccccc1 | 38.7%
40 | COc1ccc(OCC(=O)Nc2nnc(S(=O)(=O)N3CCCCCC3)s2)cc1 | -8.53%
41 | Cc1cnc(C(=O)Nc2nccs2)cn1 | -34%
42 | CCN(CC)S(=O)(=O)c1cccc(-c2nnc(SCC(=O)NCCC3=CCCCC3)n2N)c1 | 5.05%

Source: PubChem BioAssay AID624405 (Broad Institute, 2012)
